Data: PubChem BioAssay AID1159580 (chemical genetic matrix, 2015)
Screen size: about 5,500 compounds; about 2,000 (36%) were called active. About 18% were inconclusive and are not listed. Rule as the data show it: active = normalized growth mostly below about 0.91 (no sharp cut-off); inconclusive = no clear call, values can overlap the other calls; inactive = mostly above about 0.92. This is one part of the list.

Assay: chemical genetic growth profiling, strain panel (AID 1159580);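 also: tested at 20 µM; growth read once vehicle control cultures reached saturation at 30 °C; 1 = growth at the plate median or of vehicle wells; lower values mean less growth of the strain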
Conditions: S. cerevisiae deletion strains, growth OD
[1] = locus YHR030C, strain SLT2, stronger effect = lower value
[2] = locus YHR079C, strain IRE1, stronger effect = lower value
[3] = locus YJL095W, strain BCK1, stronger effect = lower value
[4] = locus YJR066W, strain TOR1, stronger effect = lower value
[5] = locus YLR113W, strain HOG1, stronger effect = lower value
[6] = locus YNL183C, strain NPR1, stronger effect = lower value
[7] = locus YOR231W, strain MKK1, stronger effect = lower value
[8] = locus YPL256C, strain CLN2, stronger effect = lower value

Measured: normalized growth

CC(=O)/C(C#N)=N\Nc1ccc(F)cc1
active: locus YAR019C, strain CDC15, stronger effect = lower value 0.429 | locus YBL105C, strain PKC1, stronger effect = lower value 0.519 | locus YBR135W, strain CKS1, stronger effect = lower value 0.782 | locus YBR136W, strain MEC1, stronger effect = lower value 0.583 | locus YBR160W, strain CDC28, stronger effect = lower value 0.723 | locus YDL017W, strain CDC7, stronger effect = lower value 0.584 | locus YDL028C, strain MPS1, stronger effect = lower value 0.728 | locus YDL101C, strain DUN1, stronger effect = lower value 0.201 | locus YDL214C, strain PRR2, stronger effect = lower value 0.118 | locus YDR054C, strain cdc34, stronger effect = lower value 0.525 | locus YDR477W, strain SNF1, stronger effect = lower value 0.127 | locus YER123W, strain YCK3, stronger effect = lower value 0.115 | locus YER133W, strain GLC7, stronger effect = lower value 0.17 | locus YFL009W, strain cdc4, stronger effect = lower value 0.631 | locus YFL029C, strain CAK1, stronger effect = lower value 0.468 | locus YFR003C, strain YPI1, stronger effect = lower value 0.633 | locus YFR019W, strain FAB1, stronger effect = lower value 0.115 | locus YFR028C, strain CDC14, stronger effect = lower value 0.699 | locus YGR040W, strain KSS1, stronger effect = lower value 0.137 | locus YGR052W, strain FMP48, stronger effect = lower value 0.185 | locus YGR092W, strain DBF2, stronger effect = lower value 0.102 | [1] 0.108 | [2] 0.138 | locus YHR082C, strain KSP1, stronger effect = lower value 0.171 | locus YHR205W, strain SCH9, stronger effect = lower value 0.102 | locus YIL147C, strain SLN1, stronger effect = lower value 0.585 | [3] 0.12 | locus YJL128C, strain PBS2, stronger effect = lower value 0.316 | locus YJL157C, strain FAR1, stronger effect = lower value 0.102 | locus YJR066W, strain TOR1 (second series), stronger effect = lower value 0.107 | [4] 0.137 | locus YKL048C, strain ELM1, stronger effect = lower value 0.14 | locus YKL067W, strain YNK1, stronger effect = lower value 0.117 | locus YKL101W, strain HSL1, stronger effect = lower value 0.118 | locus YKL193C, strain SDS22, stronger effect = lower value 0.455 | locus YKL203C, strain TOR2, stronger effect = lower value 0.126 | [5] 0.178 | locus YLR133W, strain CKI1, stronger effect = lower value 0.118 | locus YLR403W, strain SFP1, stronger effect = lower value 0.0142 | locus YML070W, strain DAK1, stronger effect = lower value 0.123 | locus YMR001C, strain CDC5, stronger effect = lower value 0.458 | locus YMR205C, strain PFK2 (second series), stronger effect = lower value 0.132 | locus YMR277W, strain FCP1, stronger effect = lower value 0.349 | locus YNL006W, strain LST8, stronger effect = lower value 0.57 | locus YNL020C, strain ARK1, stronger effect = lower value 0.123 | locus YNL161W, strain CBK1, stronger effect = lower value 0.409 | [6] 0.147 | locus YNL207W, strain RIO2, stronger effect = lower value 0.632 | locus YNL222W, strain SSU72, stronger effect = lower value 0.487 | locus YNL307C, strain MCK1 (second series), stronger effect = lower value 0.126 | locus YOL078W, strain AVO1, stronger effect = lower value 0.568 | locus YOL136C, strain PFK27, stronger effect = lower value 0.114 | locus YOR061W, strain CKA2, stronger effect = lower value 0.127 | locus YOR119C, strain RIO1, stronger effect = lower value 0.131 | [7] 0.136 | locus YOR329C, strain SCD5, stronger effect = lower value 0.488 | locus YPL031C, strain PHO85, stronger effect = lower value 0.124 | locus YPL153C, strain RAD53, stronger effect = lower value 0.132 | locus YPL204W, strain HRR25, stronger effect = lower value 0.124 | locus YPL209C, strain IPL1, stronger effect = lower value 0.587 | [8] 0.181 | locus YPR025C, strain CCL1, stronger effect = lower value 0.631 | strain NNK1, stronger effect = lower value 0.344 | strain TSCII, stronger effect = lower value 0.512
inactive: locus YDR052C, strain DBF4, stronger effect = lower value 0.957 | locus YDR226W, strain ADK1, stronger effect = lower value 0.978

O=C(NC(=O)c1ccccc1Cl)Nc1ccc(OC(F)(F)F)cc1
inactive: locus YAL021C, strain ccr4, stronger effect = lower value 1.05 | locus YAL026C, strain drs2, stronger effect = lower value 1.02 | locus YAL030W, strain snc1, stronger effect = lower value 1.03 | locus YBL061C, strain skt5, stronger effect = lower value 1.02 | locus YBR009C, strain hhf1, stronger effect = lower value 0.999 | locus YBR023C, strain chs3, stronger effect = lower value 1.04 | locus YBR171W, strain sec66, stronger effect = lower value 1.05 | locus YBR231C, strain swc5, stronger effect = lower value 1.06 | locus YBR279W, strain paf1, stronger effect = lower value 1.01 | locus YCL011C, strain gbp2, stronger effect = lower value 1.04 | locus YCL016C, strain dcc1, stronger effect = lower value 1.04 | locus YCL061C, strain MRC1, stronger effect = lower value 1.04 | locus YCL069W, strain vba3, stronger effect = lower value 1.04 | locus YCR088W, strain abp1, stronger effect = lower value 1.03 | locus YDL005C, strain med2, stronger effect = lower value 1.05 | locus YDL040C, strain nat1, stronger effect = lower value 1.03 | locus YDR001C, strain nth1, stronger effect = lower value 1.02 | locus YDR069C, strain doa4, stronger effect = lower value 1.06 | locus YDR137W, strain rgp1, stronger effect = lower value 1.06 | locus YDR159W, strain sac3, stronger effect = lower value 1.04 | locus YDR195W, strain ref2 1.11 | locus YDR297W, strain sur2, stronger effect = lower value 1.03 | locus YDR334W, strain swr1, stronger effect = lower value 1.04 | locus YDR335W, strain msn5, stronger effect = lower value 1.04 | locus YDR392W, strain spt3, stronger effect = lower value 1.01 | locus YEL003W, strain gim4, stronger effect = lower value 1.03 | locus YEL037C, strain rad23, stronger effect = lower value 1.03 | locus YEL061C, strain CIN8 (second series), stronger effect = lower value 1.03 | locus YER015W, strain faa2, stronger effect = lower value 1.02 | locus YER016W, strain bim1, stronger effect = lower value 1.03 | locus YER111C, strain swi4, stronger effect = lower value 1.04 | locus YER155C, strain BEM2 (second series), stronger effect = lower value 1.07 | locus YFR010W, strain ubp6, stronger effect = lower value 1.03 | locus YGL167C, strain pmr1, stronger effect = lower value 1.03 | locus YGL173C, strain kem1, stronger effect = lower value 1.05 | locus YGL227W, strain vid30, stronger effect = lower value 1.03 | locus YGL240W, strain doc1, stronger effect = lower value 1.04 | locus YGL253W, strain hxk2, stronger effect = lower value 1.03 | locus YHR013C, strain ard1, stronger effect = lower value 1.09 | locus YHR027C, strain rpn1, stronger effect = lower value 1.04 | [1] 1.07 | [2] 1.07 | locus YHR142W, strain chs7, stronger effect = lower value 1.01 | locus YJL092W, strain hpr5, stronger effect = lower value 1.03 | locus YJL095W, strain BCK1 (second series), stronger effect = lower value 1.02 | [3] 1.06 | locus YJL115W, strain asf1, stronger effect = lower value 1.03 | locus YJL129C, strain trk1, stronger effect = lower value 1.08 | locus YJL154C, strain vps35, stronger effect = lower value 1.04 | locus YJL164C, strain tpk1, stronger effect = lower value 1.02 | locus YJL166W, strain qcr8, stronger effect = lower value 1.05 | locus YJL187C, strain SWE1, stronger effect = lower value 1.03 | [4] 0.971 | locus YKL160W, strain elf1, stronger effect = lower value 1.05 | locus YKR026C, strain gcn3, stronger effect = lower value 1.04 | locus YKR091W, strain srl3, stronger effect = lower value 1.03 | locus YLL001W, strain dnm1, stronger effect = lower value 1.06 | locus YLL026W, stronger effect = lower value 1.02 | locus YLL041C, strain sdh2, stronger effect = lower value 1.03 | locus YLR027C, strain aat2, stronger effect = lower value 1.04 | [5] 1.07 | locus YLR221C, strain rsa3, stronger effect = lower value 1.05 | locus YLR258W, strain gsy2, stronger effect = lower value 1.02 | locus YLR262C, strain YPT6 (second series), stronger effect = lower value 1.06 | locus YLR320W, strain mms22, stronger effect = lower value 1.06 | locus YLR342W, strain FKS1, stronger effect = lower value 1.04 | locus YLR357W, strain rsc2, stronger effect = lower value 1.07 | locus YLR370C, strain arc18, stronger effect = lower value 1.04 | locus YLR384C, strain iki3, stronger effect = lower value 1.03 | locus YML120C, strain ndi1, stronger effect = lower value 1.03 | locus YMR058W, strain fet3, stronger effect = lower value 1.03 | locus YMR125W, strain sto1, stronger effect = lower value 1.06 | locus YMR129W, stronger effect = lower value 1.03 | locus YMR205C, strain PFK2, stronger effect = lower value 1.07 | locus YMR231W, strain pep5, stronger effect = lower value 1.03 | locus YNL071W, strain lat1, stronger effect = lower value 1.05 | [6] 0.985 | locus YNL209W, strain ssb2, stronger effect = lower value 1.03 | locus YNL248C, strain rpa49, stronger effect = lower value 1.07 | locus YNL322C, strain KRE1 (second series), stronger effect = lower value 1.05 | locus YNR049C, strain mso1, stronger effect = lower value 1.03 | locus YOR001W, strain rrp6, stronger effect = lower value 1.01 | locus YOR070C, strain gyp1, stronger effect = lower value 1.05 | locus YOR080W, strain dia2, stronger effect = lower value 1.05 | locus YOR083W, strain WHI5, stronger effect = lower value 1.05 | locus YOR106W, strain vam3, stronger effect = lower value 1.07 | [7] 1.07 | locus YOR265W, strain rbl2, stronger effect = lower value 1.03 | locus YOR270C, strain vph1, stronger effect = lower value 1.1 | locus YOR290C, strain snf2, stronger effect = lower value 1.07 | locus YPL051W, strain arl3, stronger effect = lower value 1.07 | locus YPL078C, strain atp4, stronger effect = lower value 1.06 | locus YPL106C, strain sse1, stronger effect = lower value 1.02 | locus YPL240C, strain hsp82, stronger effect = lower value 1.01 | [8] 1.11
